Laboratory results from PubChem BioAssay AID485347 (National Center for Advancing Translational Sciences (NCATS), 2010).
In all, about 340,000 compounds went through this assay and about 1,200 (0.35%) were called active. The sample holds actives, similar compounds and a random draw of the others, so the mix is not that of the screen.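 The calls were made as follows: active = potentiation over 3 SD above the plate norm (cut at about 30% in these data); inactive = the rest.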

Each molecule was assayed against D(2) dopamine receptor (Homo sapiens) (UniProt P14416) (assay: HTS Assay for Positive Allosteric Modulators of the Human D2 Dopamine Receptor: Primary Screen for Potentiators). Conditions: HEK293 T-REx D2, calcium flux, EC20 dopamine potentiation; at 10 µM; stronger effect = higher value.
From the text: NIH Chemical Genomics Center [NCGC] NIH Molecular Libraries Probe Centers Network [MLPCN] MLPCN Grant: NS064831-01 Assay Submitter (PI): David Sibley Dopamine receptors (DARs) are involved in the etiology and/or therapy of a number of neuropsychiatric and endocrine disorders. For instance, all receptor-based antiparkinsonian drugs work via stimulating the D2 DAR subtype whereas all FDA-approved antipsychotic agents are antagonists of this receptor. […] There are three different types of allosteric modulators that we are seeking, two of which will stimulate or augment receptor signaling, allosteric agonists and potentiators, while the third, allosteric antagonists, will attenuate receptor signaling. The present primary screening assay measures compound potentiation of an EC20 dopamine response by tracking calcium flux in a […], inducible Hek293 Trex D2 cell line.
Freshly passaged cells are plated in 1536 well black, clear bottom plates at a density of 4000 cells/well in 3 ul of complete media containing 1x tetracycline inducer. After an overnight incubation at 30 C in 5% CO2, cells are loaded with 2 ul of the no wash Calcium Assay Kit (ABD Bioquest) and incubated at room temperature for 30 to 90 minutes. A 10 cycle (1 second/cycle) baseline measurement is taken and then the FDSS online 1536 pintool delivers 23 nl of compound library (as well as dopamine controls) to the plate. The plate is measured for kinetically at 1 cycle/sec for 180 seconds and is considered to be the agonist portion of the assay (eg, compounds which activate a positive calcium response during this portion are flagged as potential agonists). Following the 180 second read, 1 ul of an EC20 of dopamine is delivered by an onboard pipette head. Measurements are taken kinetically for an additional 180 seconds.
Also: 0% is about no effect.

Sequence of D(2) dopamine receptor (Homo sapiens) (P14416 whole entry, looked up): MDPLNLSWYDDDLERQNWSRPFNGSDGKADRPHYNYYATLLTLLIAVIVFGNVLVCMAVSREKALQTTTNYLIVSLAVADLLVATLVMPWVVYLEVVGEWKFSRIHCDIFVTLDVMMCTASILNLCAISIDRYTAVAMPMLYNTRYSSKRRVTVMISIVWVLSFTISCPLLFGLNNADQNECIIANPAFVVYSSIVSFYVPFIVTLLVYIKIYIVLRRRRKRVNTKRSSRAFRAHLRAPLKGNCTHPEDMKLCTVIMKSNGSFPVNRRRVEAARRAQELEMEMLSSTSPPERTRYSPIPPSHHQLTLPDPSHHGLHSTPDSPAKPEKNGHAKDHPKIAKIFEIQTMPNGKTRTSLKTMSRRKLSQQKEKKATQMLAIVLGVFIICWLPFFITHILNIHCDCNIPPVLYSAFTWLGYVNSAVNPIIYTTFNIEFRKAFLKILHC

SMILES | potentiation
Cc1cc(C)n2nc(SCC(N)=O)nc2n1 | 16.2% (inactive)
CCOC(=O)Cc1csc(NC(=O)CN(C)S(=O)(=O)c2ccc3c(c2)CCC(=O)N3)n1 | 43% (active)
CCn1c(SCC(=O)c2ccc(Cl)s2)nnc1-c1cccs1 | 5.97% (inactive)
CCCCNC(=S)NNC(=O)c1cc(C)on1 | 37% (active)
CCN1CCN(C(c2ccc(C)cc2)c2c(O)cc(C)n(Cc3ccco3)c2=O)CC1 (stereo not given) | 6.89% (inactive)
CCOC(=O)N1CCC(NC(=O)c2cnn(-c3cccc(C)c3)c2C2CCN(C(=O)OC(C)(C)C)CC2)CC1 | -9.08% (inactive)
CCOC(=O)c1ccc(NC(=S)N2CCCC2)cc1 | 8.15% (inactive)
COc1ccc(C2=NOC(C(=O)NCc3ccco3)C2)cc1OC (stereo not given) | 32.1% (active)
CN1CCN(C(=O)/C(=C\c2cccs2)NC(=O)c2cccs2)CC1 | 15.2% (inactive)
Cn1c(=O)[nH]c(=O)c2c1nc(NCCc1ccccc1)n2Cc1ccc(F)cc1 | -10.3% (inactive)
CCN1CCc2nc3sc(C(=O)Nc4ccccc4OC(F)(F)F)c(N)c3cc2C1 | 3.95% (inactive)
COc1ccc(-c2cn3nc(N4CCCC(C(=O)NCCCOC(C)C)C4)sc3n2)cc1 (stereo not given) | -3.35% (inactive)
C=CCn1c(-c2ccc(Cl)cc2)ccc(C#N)c1=O | 40.5% (active)
Cc1cccc(OCCC(=O)Nc2cc(S(=O)(=O)N3CCCCC3)ccc2N2CCOCC2)c1 | 38.1% (active)
Clc1ccc(CSc2nncn3c2cc2occc23)cc1 | 0.301% (inactive)
COc1ccc(NC(=O)CSc2nccn2C2CCCC2)cc1OC | 7.4% (inactive)
CC12CCC(C(=O)N(NC(=O)c3ccccc3O)C1=O)C2(C)C (stereo not given) | 13.8% (inactive)
O=C(COc1ccc(Cl)cc1)N1CCN(S(=O)(=O)c2ccc(Cl)cc2)CC1 | -3.15% (inactive)
CN1CCN(C2(CNC(=O)COc3ccc(C(C)(C)C)cc3)CCCCC2)CC1 | -18.8% (inactive)
CC1=CC(C)(C)NC(=S)N1c1ccccc1 | -0.583% (inactive)
Cc1ccc(C)c(NC(=O)c2ccc3nccnc3c2)c1 | 10.6% (inactive)
Cc1c(Cl)cccc1NC(=O)NCc1ccc(C)n1C | 6.36% (inactive)
Cc1cccc(C(=O)N2c3nc(-c4ccco4)nn3C3(CCCCC3)[C@@H]3CCCC[C@@H]32)c1 | 11.9% (inactive)
CCOC(=O)CN1CCC(c2ccccc2)CC1 | -9.51% (inactive)
CCN(CC(=O)NCCc1ccccc1)S(=O)(=O)c1ccccc1 | 13.4% (inactive)
